Measured values: PubChem BioAssay
Inconclusive results are not listed. Active and inactive are the calls of the source.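 The calls were made as follows, unless noted: active = normalized viability below 100% at a tested concentration; inactive = the rest.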

Experiments:
[1] = growth inhibition of DIPG glioma cells, dose response, cell-based, SU-DIPG-XVII, MIPE5.0, CellTiter-Glo, qHTS (AID 1347060; cut-off not given, nearly all actives have AC50 up to about 26 µM;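 also: cells exposed to compound for 48 hours before viability readout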); conditions: SU-DIPG-XVII viability, CellTiter-Glo ATP luminescence
[2] = growth inhibition of DIPG glioma cells, dose response, cell-based, SU-DIPG-XIII, MIPE4.0, CellTiter-Glo, qHTS (AID 1347061; cut-off not given, nearly all actives have AC50 up to about 37 µM;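 also: cells exposed to compound for 48 hours before readout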); conditions: SU-DIPG-XIII viability, CellTiter-Glo ATP luminescence
[3] = growth inhibition of DIPG glioma cells, dose response, cell-based, JHH-DIPG-1, MIPE4.0, CellTiter-Glo, qHTS (AID 1347062; cut-off not given, nearly all actives have AC50 up to about 27 µM;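 also: cells exposed to compound for two days before readout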); conditions: JHH-DIPG-1 viability, CellTiter-Glo ATP luminescence
[4] = growth inhibition of DIPG glioma cells, dose response, cell-based, SU-DIPG-IV, MIPE4.0, CellTiter-Glo, qHTS (AID 1347063; cut-off not given, nearly all actives have AC50 up to about 30 µM;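 also: compound exposure lasted 48 hours before the viability readout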); conditions: SU-DIPG-IV viability, CellTiter-Glo ATP luminescence
[5] = viability loss in pontine glioma line – cell-based, SU-DIPG-XXV, MIPE5.0, CellTiter-Glo, qHTS, dose response (AID 1347065; cut-off not given, nearly all actives have AC50 up to about 26 µM;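 also: cells exposed to compound for 48 hours before ATP readout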); conditions: CellTiter-Glo ATP luminescence
[6] = SU-DIPG-VI glioma cell viability, MIPE4.0 library, CellTiter-Glo luminescence, qHTS (AID 1347066; cut-off not given, nearly all actives have AC50 up to about 30 µM;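 also: cells exposed to compound for 48 hours before readout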); conditions: CellTiter-Glo ATP luminescence
[7] = JHH-DIPG-1 glioma cell viability, MIPE5.0 library, CellTiter-Glo luminescence, qHTS (AID 1347067; cut-off not given, nearly all actives have AC50 up to about 26 µM;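 also: cells exposed to compound for 48 hours before readout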); conditions: JHH-DIPG-1 glioma viability, CellTiter-Glo ATP luminescence
[8] = sensitizers of A549 cells to miR-34 induction, primary screen, imaging, A549 dox-inducible miR-34, nuclei and caspase counts (AID 1347080;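 active = compounds whose cell count with miR-34 switched on is under 0.7 times the count with it off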); conditions: A549 miR-34 inducible, Hoechst nuclei count, 48 h
[9] = modifiers of HSF1 nuclear foci, imaging, Selleck Cancer Library (AID 1347162; in the data active = plate-normalised HSF1 focus index below about 0.46); conditions: human cells, at 10 µM; SSMD: measured here: HSF1 foci SSMD mean; cell count: measured here: cell number; plate-normalised HSF1 focus index: stronger effect = lower value
[10] = survival rescue of mitochondrial mutant cells in low glucose, primary screen, MELAS cybrids, Rieske KO mouse fibroblasts, CellTiter-Glo (AID 1508586;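 active = mean z-score across replicates of 1.96 or higher in either the MELAS or the Rieske mutant cell line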;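 also: z relative to plate mean and SD of compound and empty wells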)
[11] = ovarian cancer cell viability with rucaparib, profiling panel, oncology-focused library, rucaparib conditional (AID 1508598); conditions: patient-derived ovarian cancer cells, CellTiter-Glo viability, 144 h, stronger effect = lower value
[12] = LFS_MB_P medulloblastoma growth inhibition, cell-based, chromothripsis tumors, cisplatin or BGB combos (AID 1671449; in the data active = inhibition above about 80%;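 also: cells exposed for 96 hours; 0% = vehicle DMSO and 100% = killing by high DMSO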); conditions: LFS_MB_P medulloblastoma cells
[13] = HDN33 neuroblastoma growth inhibition, cell-based, chromothripsis tumors, cisplatin or BGB combos (AID 1671450; in the data active = inhibition above about 80%;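 also: cells exposed to compound for four days; 0% = vehicle DMSO and 100% = cell killing by high DMSO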); conditions: HDN33 neuroblastoma cells, stronger effect = higher value
[14] = ICB984 medulloblastoma cell growth inhibition, synergistic combos for chromothripsis tumors, cisplatin or BGB combos (AID 1671451; call rule not given here;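 also: cells exposed for 96 hours before readout; 0% = vehicle DMSO and 100% = killing by high DMSO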); conditions: ICB984 medulloblastoma cells, drug combinations, stronger effect = higher value
[15] = HTB85 osteosarcoma cell growth inhibition, synergistic combos for chromothripsis tumors, BGB or cisplatin IC20 combos (AID 1671453; in the data active = inhibition above about 80%;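 also: cells exposed for 96 hours before readout; 0% = vehicle DMSO and 100% = high DMSO killing control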); conditions: HTB85 osteosarcoma cells, drug combinations, stronger effect = higher value
[16] = MDA-MB-436 breast carcinoma cell growth inhibition, synergistic combos for chromothripsis tumors, BGB or cisplatin combos (AID 1671458; call rule not given here;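 also: cells exposed for 96 hours; 0% = vehicle DMSO and 100% = killing by high DMSO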); conditions: MDA-MB-436 breast carcinoma growth inhibition, drug combinations, stronger effect = higher value
[17] = growth inhibition of BT084 medulloblastoma cells, cell-based, ICGC_MB145, cisplatin and BGB IC40 combos (AID 1671461; in the data active = inhibition above about 80%;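 also: cells exposed to drugs for 96 hours; 0% = vehicle DMSO and 100% = high DMSO full killing control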); conditions: drug combinations, stronger effect = higher value
[18] = growth inhibition of RCMB18 medulloblastoma cells, cell-based, cisplatin and BGB IC40 combos (AID 1671462; in the data active = inhibition above about 80%;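 also: cells exposed to compound for four days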); conditions: stronger effect = higher value
[19] = SU-DIPG-XXV glioma cell viability, MIPE5.0 library, qHTS (AID 1347068; cut-off not given, nearly all actives have IC50 up to about 30 µM;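 also: cells exposed to compound for 48 hours before viability readout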)

CN(C)Cc1c(C(=O)NCCOc2ccc(C(=O)NO)cc2)oc2ccccc12
AC50 [1]: 4170 nM (active)
AC50 [2]: 4690 nM (active)
AC50 [3]: 935 nM (active)
AC50 [4]: 3320 nM (active)
AC50 [5]: 833 nM (active)
AC50 [6]: 2960 nM (active)
AC50 [7]: 934 nM (active)
fold change ([8]; stronger effect = lower value, cell number ratio, induced over uninduced): 1.4 (inactive)
fold change ([8]; measured here: relative caspase fold change +Dox/-Dox): 0.9
cell count ([8]; measured here: total cells with miR-34 induction, stronger effect = lower value): 1280
cell count ([8]; measured here: total cells without miR-34 induction): 916
SSMD [9]: 0.722
cell count [9]: 7540
plate-normalised HSF1 focus index [9]: 1.05 (inactive)
z-score ([10]; MELAS cybrid survival, CellTiter-Glo 48 h, stronger effect = higher value): 0.162 (inactive)
z-score ([10]; Rieske KO mouse fibroblast survival, CellTiter-Glo 72 h): -1.7
viability ([11]; at 0.000305 µM, OCI-C5x cells, with rucaparib 10 µM, 100% = cells with rucaparib alone): 130% (inactive)
viability ([11]; at 0.000305 µM, OCI-C5x cells, without rucaparib): 128% (inactive)
viability ([11]; at 0.000305 µM, OCI-P5x cells, with rucaparib 20 µM, 100% = cells with rucaparib alone): 105% (inactive)
viability ([11]; at 0.000305 µM, OCI-P5x cells, without rucaparib): 104% (inactive)
viability ([11]; at 0.00122 µM, OCI-C5x cells, with rucaparib 10 µM, 100% = cells with rucaparib alone): 129% (inactive)
viability ([11]; at 0.00122 µM, OCI-C5x cells, without rucaparib): 123% (inactive)
viability ([11]; at 0.00122 µM, OCI-P5x cells, with rucaparib 20 µM, 100% = cells with rucaparib alone): 103% (inactive)
viability ([11]; at 0.00122 µM, OCI-P5x cells, without rucaparib): 104% (inactive)
viability ([11]; at 0.00488 µM, OCI-C5x cells, with rucaparib 10 µM, 100% = cells with rucaparib alone): 144% (inactive)
viability ([11]; at 0.00488 µM, OCI-C5x cells, without rucaparib): 128% (inactive)
viability ([11]; at 0.00488 µM, OCI-P5x cells, with rucaparib 20 µM, 100% = cells with rucaparib alone): 97.2% (active)
viability ([11]; at 0.00488 µM, OCI-P5x cells, without rucaparib): 101% (inactive)
viability ([11]; at 0.0195 µM, OCI-C5x cells, with rucaparib 10 µM, 100% = cells with rucaparib alone): 118% (inactive)
viability ([11]; at 0.0195 µM, OCI-C5x cells, without rucaparib): 131% (inactive)
viability ([11]; at 0.0195 µM, OCI-P5x cells, with rucaparib 20 µM, 100% = cells with rucaparib alone): 81.2% (active)
viability ([11]; at 0.0195 µM, OCI-P5x cells, without rucaparib): 97.1% (active)
viability ([11]; at 0.0781 µM, OCI-C5x cells, with rucaparib 10 µM, 100% = cells with rucaparib alone): 121% (inactive)
viability ([11]; at 0.0781 µM, OCI-C5x cells, without rucaparib): 138% (inactive)
viability ([11]; at 0.0781 µM, OCI-P5x cells, with rucaparib 20 µM, 100% = cells with rucaparib alone): 91.6% (active)
viability ([11]; at 0.0781 µM, OCI-P5x cells, without rucaparib): 104% (inactive)
viability ([11]; at 0.313 µM, OCI-C5x cells, with rucaparib 10 µM, 100% = cells with rucaparib alone): 123% (inactive)
viability ([11]; at 0.313 µM, OCI-C5x cells, without rucaparib): 132% (inactive)
viability ([11]; at 0.313 µM, OCI-P5x cells, with rucaparib 20 µM, 100% = cells with rucaparib alone): 69.9% (active)
viability ([11]; at 0.313 µM, OCI-P5x cells, without rucaparib): 79.9% (active)
viability ([11]; at 1.25 µM, OCI-C5x cells, with rucaparib 10 µM, 100% = cells with rucaparib alone): 135% (inactive)
viability ([11]; at 1.25 µM, OCI-C5x cells, without rucaparib): 150% (inactive)
viability ([11]; at 1.25 µM, OCI-P5x cells, with rucaparib 20 µM, 100% = cells with rucaparib alone): 82.3% (active)
viability ([11]; at 1.25 µM, OCI-P5x cells, without rucaparib): 77.6% (active)
viability ([11]; at 5 µM, OCI-C5x cells, with rucaparib 10 µM, 100% = cells with rucaparib alone): 8.92% (active)
viability ([11]; at 5 µM, OCI-C5x cells, without rucaparib): 7.82% (active)
viability ([11]; at 5 µM, OCI-P5x cells, with rucaparib 20 µM, 100% = cells with rucaparib alone): 5.56% (active)
viability ([11]; at 5 µM, OCI-P5x cells, without rucaparib): 34% (active)
inhibition ([12]; at 0.5 µM, stronger effect = higher value): 21.6% (inactive)
inhibition ([12]; measured here: combination with BGB IC20, at 0.005 µM): -27.6%
inhibition ([12]; measured here: combination with BGB IC40, at 0.005 µM): -6.96%
inhibition ([12]; measured here: combination with BGB IC40, at 0.05 µM): 9.02%
inhibition ([12]; measured here: combination with cisplatin, at 0.5 µM, stronger effect = higher value): 46.7%
inhibition ([12]; measured here: combination with cisplatin, at 5 µM, stronger effect = higher value): 110%
inhibition ([13]; BGB combo, at 5 µM): 99.4%
inhibition ([13]; at 0.5 µM): 78.8% (inactive)
inhibition ([13]; cisplatin combo, at 5 µM): 99.8%
inhibition ([13]; measured here: with BGB IC20 combination, at 0.5 µM): 69%
inhibition ([13]; measured here: with cisplatin IC20 combination, at 0.5 µM): 82.8%
inhibition ([13]; single agent, at 5 µM): 99.8%
inhibition ([14]; BGB IC20 combo, at 0.005 µM): 27.4%
inhibition ([14]; BGB IC40 combo, at 0.005 µM): 31.8%
inhibition ([14]; BGB IC40 combo, at 0.05 µM): 93.6%
inhibition ([14]; at 0.5 µM): -23.7% (inactive)
inhibition ([14]; cisplatin combo, at 0.05 µM): 93.4%
inhibition ([14]; cisplatin combo, at 0.5 µM): -34.8%
inhibition ([14]; cisplatin combo, at 5 µM): -32%
inhibition ([14]; measured here: 5 uM single agent, at 5 µM): -19.3%
inhibition ([15]; at 0.5 µM): 87.5% (active)
inhibition ([15]; measured here: with BGB IC20, at 0.5 µM): 87.4%
inhibition ([15]; measured here: with BGB IC20, at 5 µM): 99.8%
inhibition ([15]; measured here: with cisplatin IC20, at 0.5 µM): 90.7%
inhibition ([15]; measured here: with cisplatin IC20, at 5 µM): 99.9%
inhibition ([15]; single agent, at 5 µM): 99.8%
inhibition ([16]; at 0.5 µM): 43.7% (inactive)
inhibition ([16]; measured here: BGB combination, at 0.5 µM): 36%
inhibition ([16]; measured here: BGB combination, at 5 µM): 60%
inhibition ([16]; measured here: cisplatin combination, at 0.5 µM): 42%
inhibition ([16]; measured here: cisplatin combination, at 5 µM): 69.4%
inhibition ([17]; at 0.5 µM): 52% (inactive)
inhibition ([17]; cisplatin combination, at 0.5 µM): 79.4%
inhibition ([17]; cisplatin combination, at 5 µM): 101%
inhibition ([17]; measured here: BGB IC40 combination 0.05 uM, at 0.05 µM): 30.2%
inhibition ([17]; single agent, at 5 µM): 108%
inhibition ([18]; at 0.5 µM): 47.1% (inactive)
inhibition ([18]; cisplatin combo, at 5 µM): 96.9%
inhibition ([18]; measured here: BGB IC40 combination, at 0.05 µM): 20.1%
inhibition ([18]; measured here: combination with cisplatin, at 0.5 µM): 58.8%
inhibition ([18]; single agent, at 5 µM): 92.2%

CC(C)C[C@H](NC(=O)[C@@H](NC(=O)c1cccc(-c2ccccc2)n1)[C@@H](C)O)B(O)O
AC50 [1]: 45.6 nM (active)
AC50 [2]: 16600 nM (active)
AC50 [3]: 52.6 nM (active)
AC50 [4]: 23.5 nM (active)
AC50 [5]: 20.4 nM (active)
AC50 [6]: 66.2 nM (active)
AC50 [7]: 81.1 nM (active)
IC50 [19]: 25.7 nM (active)
